Each structure is given as a SMILES string.

Among the data in ChEMBL document CHEMBL1157539, “Thousands of chemical starting points for antimalarial lead identification” (Nature, 2010) are Inhibition values, retold here.

In the experiment the test system is Plasmodium falciparum. The experiment is described as follows: GSK_TCMDC: Inhibition of Plasmodium falciparum Dd2 in whole red blood cells, using parasite LDH activity as an index of growth. Test compounds present at 2uM. It counts as functional.
Turning to `CC(C)CC(=O)Nc1cc(=O)[nH]c2nc(-c3ccccc3)nn12`, the Inhibition was found to be 85%.

`COc1ccc2nc(-c3cc(-c4ccc(NC(=O)CN5CCOCC5)cc4)cnc3N)[nH]c2c1` yielded an Inhibition of 72%.

As to `CCN(CC)CCN(Cc1ccc(-c2ccc(C(F)(F)F)cc2)cc1)C(=O)Cn1c(CCc2ccc(F)cc2)nc(=O)c2sccc21.O=C(O)C(O)C(O)C(=O)O`, the Inhibition turned out to be 90%.

The molecule `COc1cc(NCCCNC(=O)c2cc3c(Cl)cc(Cl)cc3[nH]2)nc2ccccc12` came in with an Inhibition of 100%.

Regarding `O=C(Nc1ccccc1-c1nc2ccccc2s1)C(Cl)(Cl)Cl`, the Inhibition was determined as 99%.

Molecule `O=C(NC1CC1)c1ccc(Nc2nccc(-c3c(-c4cccc(NC(=O)c5c(F)cccc5F)c4)nn4ccccc34)n2)cc1` registered an Inhibition of 96%.

`COc1ccc2nccc(N3CCN(CCNCc4ccc5c(n4)NC(=O)CO5)CC3)c2c1.Cl` gave an Inhibition of 5%.

The molecule `CC(C)(C)c1nn(-c2ccc(Cl)cc2)c2[nH]c(=O)c(CNCc3ccc4c(c3)OCO4)cc12` had an Inhibition of 98%.

`Cn1nc(-c2ccc(NC(=O)Nc3ccc4ccccc4c3)c(F)c2)c2cnc(NCCN3CCOCC3)nc21.O=C(O)C(F)(F)F`: the Inhibition amounted to 3%.

On to `Fc1ccc2[nH]c(-c3cccc(-c4ccc(CN5CCN(CCN6CCOCC6)CC5)cc4)c3)nc2c1.O=C(O)C(F)(F)F`, for which the Inhibition was 100%.

On to `NCCCNc1nccc(N2CCc3ncnc(Nc4ccc(OCc5cccc(F)c5)c(Cl)c4)c3C2)n1`, for which the Inhibition is 93%.

`O=C(C1CCN(c2nnnn2-c2ccccc2)CC1)N1CCc2ccccc2C1` returned an Inhibition of 97%.

`CCc1ccc(-n2cc(C(=O)c3cc(Br)ccc3O)cc(C#N)c2=O)cc1`: the Inhibition was determined as 30%.

On to `CN(C)c1ccc(CN2CCC(CNC(=O)c3cc(-c4ccccc4Cl)cs3)C2)cc1.O=C(O)C(F)(F)F` (stereo not given), for which the Inhibition worked out at 5%.

Take `CCn1c(-c2nonc2N)nc2c(-c3ccccc3)ncc(OCCCCNCCc3ncc[nH]3)c21.O=C(O)C(F)(F)F`: the Inhibition was 42%.

As to `O=C(c1cc(C(=O)NC2CCCCC2)c(=O)n(C2CCCCC2)c1)c1cc(F)ccc1O`, the Inhibition amounted to 98%.

Consider `COc1ccc2nccc([C@@H](O)CN3CCC(NC(=O)c4cc5c(F)cc(F)cc5[nH]4)CC3)c2c1.CS(=O)(=O)O`, for which the Inhibition is listed as 98%.

The molecule `CCCCOc1cc(OC)c2ccccc2c1CCNCCCCNCCc1c(OCCCC)cc(OC)c2ccccc12.CS(=O)(=O)O` registered an Inhibition of 82%.

On to `Cl.O=C(NCCCCN1CCC(O)(c2ccc3c(c2)OCO3)CC1)c1ccc(NC(=O)c2ccc(Cl)cc2)cc1`, for which the Inhibition was determined as 6%.

`Cc1cccc2nc(-c3cccc(-c4ccc(NC(=O)NCc5cccc(F)c5)cc4)c3)[nH]c12` showed an Inhibition of 83%.

Take `CCCNCc1ccc(-c2ccc(CN(Cc3cnc(C)cn3)C(=O)c3nn(-c4ccccc4)nc3C)cc2)nc1.O=C(O)C(F)(F)F`: the Inhibition amounted to 49%.

For `CC(C)[C@H](NC(=O)c1ccc(O)c(-c2ccc(Cl)c(Cl)c2)c1)C(=O)NC1CCCCCC1`, the Inhibition worked out at 99%.

In the case of `COc1ccc(CCNC(=O)c2ccc(-n3cc(NC(=O)c4cccnc4)cn3)cc2)cc1OC`, the Inhibition is recorded as 89%.

`C/C=C/COc1ccc2ccccc2c1CNCCCCCCCCNCc1c(OC/C=C/C)ccc2ccccc12.CS(=O)(=O)O.O` registered an Inhibition of 86%.

The molecule `N#Cc1cccc(NC(=O)c2ccc(S(=O)(=O)NCC3CCCN3CC3CCCCC3)cc2)c1.O=C(O)C(F)(F)F` (stereo not given) yielded an Inhibition of 18%.

Molecule `CC(=O)c1cccc2cc(C(=O)NC3CCC(CCN4CCc5ccc(C#N)cc5C4)CC3)[nH]c12.Cl` (stereo not given) had an Inhibition of 17%.

`COc1ccc2nccc([C@H](O)CN3CCC(NCc4nc5cccc(F)c5[nH]4)CC3)c2c1.O=C(O)C(=O)O` showed an Inhibition of 0%.

In the case of `CCc1cccc(-n2c(=O)c3cccnc3n2CC(=O)NCc2ccccc2Cl)c1`, the Inhibition was 19%.

As to `CCCOc1cc(OCCC)cc(-c2cc(=O)c3ccccc3[nH]2)c1`, the Inhibition was found to be 96%.

The molecule `Cc1cccc(-c2nn(-c3ccccc3)c3[nH]c(=O)c(CNC4CCCC4)cc23)c1` yielded an Inhibition of 97%.

On to `Cn1ncc2ccc(Nc3nccc(-c4ccc5c(c4)c(N)nn5C)n3)cc21`, for which the Inhibition amounted to 96%.

`O=C(NCCN1CCC(c2ncc(-c3ccccc3)o2)CC1)c1ccc(NC(=O)c2ccc(Cl)cc2)cc1` displayed an Inhibition of 80%.

Take `Br.NCC(=O)NC12CC3CC(CC(C3)C1)C2`: the Inhibition is recorded as 0%.

With `CCC(C)CN1CCCN(c2ccc(NC(=O)c3cccs3)cc2)CC1.O=C(O)C(F)(F)F` (stereo not given), the Inhibition amounted to 95%.

In turn, `Cc1c(-c2cccc(CNCCc3ccc(Cl)cc3)c2)cnc(N)c1C.Cl` displayed an Inhibition of 30%.

Consider `CN(C)CCCOC(=O)c1cc2cc(-c3ccccc3)ccc2n1S(=O)(=O)Cc1ccccc1.Cl`, for which the Inhibition stood at 70%.

Molecule `O=C(Nc1ccc(C(F)(F)F)cc1)c1cccc(S(=O)(=O)NCC2CCCN(CC3CCCCC3)C2)c1.O=C(O)C(F)(F)F` (stereo not given) gave an Inhibition of 4%.

In turn, `CCN(CCCN1CCCCC1)c1cc(C)nc(Nc2ccc(C)cc2C)n1.O=C(O)C(F)(F)F` came in with an Inhibition of 35%.

For the molecule `CS(=O)(=O)Nc1cccc(-c2cnc3[nH]cc(-c4ccc(C(=O)O)cc4)c3c2)c1`, the Inhibition was determined as 82%.

In the case of `Cl.N#Cc1ccc2c(c1)CCN(CCC1CCC(NC(=O)c3cc4ccc(Cl)cc4[nH]3)CC1)C2` (stereo not given), the Inhibition came to 0%.

What is called Inhibition is the percentage by which the read-out fell short of the control. A higher Inhibition goes with a strong effect.
